Compound activity from PubChem BioAssay.
The list is not random: actives were taken first. Their share in the collection is about 1.1%.
LAP4 TOR yeast – modulators of LAP4-GFP expression in yeast, primary screen, S. cerevisiae, multiplex flow cytometry, MLPCN library. 3 h; median GFP as percent of DMSO wells. GFP response vs DMSO, % at 10 µM. hit rate 0.34% among 320,000. AID 2023, 2009;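 active = GFP response vs DMSO above a set limit, about the screen mean plus 3 SD, cut at about 150% in these data; inconclusive = under 70 cell events counted for the yeast strain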
CIT2-GFP yeast – modulators of CIT2-GFP expression in yeast, primary screen, S. cerevisiae, GFP fusion, multiplex flow cytometry, MLPCN library | S. cerevisiae CIT2-GFP strain, 3 h; 100 means same as DMSO wells | hit rate 0.065% among 320,000 | GFP response vs DMSO, % at 10 µM;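 active = GFP response relative to DMSO above a set limit, near the screen mean plus 3 SD, cut at about 150% in these data; inconclusive = Fewer than 70 cells measured for a yeast strain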;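 also: ratio of well median GFP fluorescence to mean of DMSO wells on the plate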
RPL19A TOR yeast – RPL19A-GFP expression modulators in yeast, primary screen, cell-based, S. cerevisiae, multiplex flow cytometry, MLPCN. S. cerevisiae RPL19A-GFP strain, 3 h; active compounds read low. percent response vs DMSO, % at 10 µM. hit rate 0.3% among 330,000. AID 2025, 2009;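 active = percent response vs DMSO below 50%; inconclusive = fewer than 70 events counted for the yeast strain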;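 also: median channel GFP fluorescence of the barcoded RPL19A-GFP strain; lower means less RPL19A-GFP as with rapamycin TOR inhibition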
MEP2 TOR yeast – modulators of MEP2-GFP levels in yeast, primary screen, S. cerevisiae, multiplex flow cytometry, MLPCN library | S. cerevisiae MEP2-GFP strain, 3 h; 100% = DMSO control level | GFP response vs DMSO, % at 10 µM | hit rate 0.51% among 330,000 | AID 2016, 2009;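 active = GFP response versus DMSO above a set limit, roughly screen mean plus 3 SD, cut at about 180% in these data; inconclusive = fewer than 70 cells counted for a yeast strain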;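 also: median GFP fluorescence of the barcode-gated MEP2-GFP cells per well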
VLA-4 inh – inhibition in human VLA-4 binding assay, primary screen, VLA-4 allosteric modulator project, MLPCN library, flow cytometry, VLA-4 expressing cells | ligand binding flow cytometry | inhibition, % (about 7 µM as worked out from the volumes in the protocol) | hit rate 0.2% among 330,000 | AID 2557, 2010; in the data active = inhibition above about 50%
Target sequence (P13612 whole entry, looked up): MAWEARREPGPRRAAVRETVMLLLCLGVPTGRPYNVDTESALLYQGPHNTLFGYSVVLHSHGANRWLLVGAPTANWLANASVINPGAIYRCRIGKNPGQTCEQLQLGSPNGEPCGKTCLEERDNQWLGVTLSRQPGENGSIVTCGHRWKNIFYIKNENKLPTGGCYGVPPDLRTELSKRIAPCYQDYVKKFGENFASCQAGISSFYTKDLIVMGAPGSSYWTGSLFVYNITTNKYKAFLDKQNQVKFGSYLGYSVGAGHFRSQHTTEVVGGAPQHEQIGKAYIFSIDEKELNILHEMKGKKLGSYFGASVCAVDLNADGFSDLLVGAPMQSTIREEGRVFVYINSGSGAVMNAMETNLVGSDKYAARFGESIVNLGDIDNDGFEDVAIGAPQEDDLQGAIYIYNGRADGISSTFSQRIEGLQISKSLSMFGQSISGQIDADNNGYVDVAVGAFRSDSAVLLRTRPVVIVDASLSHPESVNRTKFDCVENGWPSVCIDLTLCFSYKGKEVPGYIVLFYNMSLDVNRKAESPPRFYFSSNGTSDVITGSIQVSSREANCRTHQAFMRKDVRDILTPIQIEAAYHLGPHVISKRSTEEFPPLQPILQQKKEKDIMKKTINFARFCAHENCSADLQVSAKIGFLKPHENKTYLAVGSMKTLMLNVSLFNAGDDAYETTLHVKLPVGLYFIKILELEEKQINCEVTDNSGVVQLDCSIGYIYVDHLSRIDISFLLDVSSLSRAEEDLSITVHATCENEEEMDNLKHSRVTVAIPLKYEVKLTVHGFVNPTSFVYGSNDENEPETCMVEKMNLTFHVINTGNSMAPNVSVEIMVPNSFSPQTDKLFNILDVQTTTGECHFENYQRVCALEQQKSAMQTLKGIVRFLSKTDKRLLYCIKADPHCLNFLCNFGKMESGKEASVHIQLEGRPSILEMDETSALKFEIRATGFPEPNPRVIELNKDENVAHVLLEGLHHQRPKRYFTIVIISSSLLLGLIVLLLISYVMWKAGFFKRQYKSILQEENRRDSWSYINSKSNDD
AGP1-GFP MLPCN – modulators of AGP1-GFP expression in yeast TOR pathway, primary screen, cell-based, multiplex flow cytometry, S. cerevisiae, MLPCN library. 3 h; GFP as percent of DMSO wells. GFP response vs DMSO, % at 10 µM. hit rate 0.02% among 320,000. AID 2066, 2009;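 active = GFP response relative to DMSO above a set limit, near screen average plus 3 SD, cut at about 150% in these data; inconclusive = fewer than 70 cells counted for the yeast strain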;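 also: median GFP channel fluorescence of the gated AGP1 strain per well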
Of the large screens only hits and unclear results are named; the others gave an inactive call; [ ] = dose if it differs, or a comment.

Cc1cccc(C(=O)N2N=C(c3ccc(NS(C)(=O)=O)cc3)CC2c2cccs2)c1 (configuration not stated)	CIT2-GFP yeast inconclusive, RPL19A TOR yeast 35[may fluoresce violet], MEP2 TOR yeast 352[may fluoresce violet], AGP1-GFP MLPCN inconclusive
Cc1cc(C)c2c(N=NN3CCOCC3)[nH]nc2n1	CIT2-GFP yeast 151
COc1ccc(C2=CC(=O)CC(c3ccc(OC)cc3)C2)cc1 (configuration not stated)	none
Cn1ccnc1SCC(=O)c1ccc2ccccc2c1	CIT2-GFP yeast inconclusive, RPL19A TOR yeast 49[may fluoresce violet]
Cc1ccc(NC(=O)c2ccc([N+](=O)[O-])o2)cc1C	LAP4 TOR yeast 200
O=C(COc1ccc(Br)cc1)Nc1ccc(-c2nnc(-c3ccco3)o2)cc1	CIT2-GFP yeast inconclusive, RPL19A TOR yeast 48[may fluoresce violet], MEP2 TOR yeast 177[may fluoresce violet]
CC(=O)NS(=O)(=O)c1ccc(NC(=O)C(C)NS(=O)(=O)/C=C/c2ccccc2)cc1 (configuration not stated)	none
Cc1ccc([N+](=O)[O-])cc1NCC(=O)NN	CIT2-GFP yeast inconclusive, MEP2 TOR yeast 187.8[may fluoresce violet]
O=[N+]([O-])c1cc2oc3c(c2c(C=NCc2ccccc2)c1O)CCCC3	CIT2-GFP yeast inconclusive, MEP2 TOR yeast 258[may fluoresce violet], AGP1-GFP MLPCN inconclusive
N#Cc1cc2c(=O)n3ccccc3nc2n(CCCN2CCOCC2)c1=O	CIT2-GFP yeast inconclusive, RPL19A TOR yeast 47.3[may fluoresce violet], MEP2 TOR yeast 241.2[may fluoresce violet]
Cc1cc(OCC(=O)OCC(=O)NCc2ccco2)ccc1Cl	none
CN(C)CCCNS(=O)(=O)c1ccc(N2CCC(c3ccc(Cl)cc3)=N2)cc1	LAP4 TOR yeast inconclusive, CIT2-GFP yeast inconclusive, RPL19A TOR yeast 30.7[may fluoresce violet], MEP2 TOR yeast inconclusive, AGP1-GFP MLPCN inconclusive
OCc1ccccc1SSc1ccccc1CO	LAP4 TOR yeast 192
O=C(CCS(=O)(=O)c1ccc(F)cc1)N1CCOCC1	CIT2-GFP yeast inconclusive, MEP2 TOR yeast 528.1[may fluoresce violet]
O=c1cc(C(F)(F)F)[nH]c2c(C(F)(F)F)cccc12	none
Cc1oc(-c2cccc(Cl)c2)nc1CN1CCC(C(=O)NCCCN2CC(C)CC(C)C2)CC1 (configuration not stated)	CIT2-GFP yeast inconclusive, RPL19A TOR yeast 17[may fluoresce violet], MEP2 TOR yeast 190[may fluoresce violet], AGP1-GFP MLPCN inconclusive
O=C(CCC1CCCN(C(=O)c2ccccc2Cl)C1)N1CCN(c2ccccn2)CC1 (configuration not stated)	none
COC(=O)c1c(NC(=O)c2cccs2)sc2c1CCC(C)C2 (configuration not stated)	CIT2-GFP yeast inconclusive, MEP2 TOR yeast 223[may fluoresce violet] (no result: AGP1-GFP MLPCN)
CCOC(=O)N1CCN(C(=O)C(=O)Nc2sc3c(c2C(N)=O)CC(C)(C)OC3)CC1	none
COc1cccc(NC(=O)CN2CCN(S(=O)(=O)c3ccc(C(C)C)cc3)CC2)c1	CIT2-GFP yeast inconclusive, RPL19A TOR yeast 39.5[may fluoresce violet], AGP1-GFP MLPCN inconclusive
Cc1cccn2c(=O)c3cc(C(=O)NCCc4ccccc4)c(=N)n(CCCn4ccnc4)c3nc12	MEP2 TOR yeast 208 (no result: AGP1-GFP MLPCN)
COC(=O)c1c(NC(=O)Cc2cccs2)sc2c1CCCC2	CIT2-GFP yeast inconclusive, MEP2 TOR yeast 211[may fluoresce violet], AGP1-GFP MLPCN inconclusive
CC(=O)Nc1ccc(S(=O)(=O)Nc2cc3c(cc2C(C)=O)OCO3)cc1	CIT2-GFP yeast inconclusive, MEP2 TOR yeast 466[may fluoresce violet], AGP1-GFP MLPCN inconclusive
CCCc1nc(SCC(=O)NCC2CCCO2)c2c(=O)n(C)c(=O)n(C)c2n1 (configuration not stated)	none
O=[N+]([O-])c1ccc(-[n+]2ccc3ccccc3c2)c([N+](=O)[O-])c1	none
O=C(C[n+]1cc(Br)cc2ccccc21)c1ccc(Cl)cc1	CIT2-GFP yeast inconclusive, RPL19A TOR yeast 23.6[may fluoresce violet], MEP2 TOR yeast 453.9[may fluoresce violet], AGP1-GFP MLPCN inconclusive
O=C(c1cc2nc(-c3ccccc3)cc(C(F)(F)F)n2n1)N1CCOCC1	none
O=C(O)c1ccc(NS(=O)(=O)c2cc(Cl)sc2Cl)cc1	CIT2-GFP yeast inconclusive, RPL19A TOR yeast 41[may fluoresce violet], MEP2 TOR yeast 710[may fluoresce violet], AGP1-GFP MLPCN inconclusive
Cc1ccccc1NC(=O)NC1(C(=O)N2CCN(C)CC2)CCCCC1	CIT2-GFP yeast inconclusive, RPL19A TOR yeast 45[may fluoresce violet], MEP2 TOR yeast 282[may fluoresce violet], AGP1-GFP MLPCN inconclusive
O=[N+]([O-])c1ccccc1Oc1ccc(S(=O)(=O)N2CCOCC2)cc1	none
CCC(C)NC(=O)Cn1cnc([N+](=O)[O-])c1 (configuration not stated)	none
CCOCCCN(C(=O)c1snc(C(N)=O)c1N)C(C(=O)NC1CCCC1)c1ccc(O)cc1 (configuration not stated)	none
COc1ccc(NC(=O)c2cccs2)cc1	CIT2-GFP yeast inconclusive, RPL19A TOR yeast 46.3[may fluoresce violet], MEP2 TOR yeast 296.9[may fluoresce violet] (no result: AGP1-GFP MLPCN)
N=c1c(C(=O)NC2CCCC2)cc2c(=O)n3ccccc3nc2n1CCCN1CCOCC1	CIT2-GFP yeast inconclusive, MEP2 TOR yeast 184.0[may fluoresce violet], AGP1-GFP MLPCN inconclusive
CCCOc1c(OC)cccc1C1CC(=O)Nc2cc(OC)c(OC)c(OC)c21 (configuration not stated)	none
Cc1ccccc1OCC(=O)Nc1ccc(S(=O)(=O)Nc2onc(C)c2C)cc1	none
O=C(COC(=O)CCc1nc2ccccc2c(=O)[nH]1)Nc1ccccc1OC(F)F	none
CN(C)CCCN1C(=O)C(=O)/C(=C(/O)c2ccncc2)C1c1ccccc1 (configuration not stated)	CIT2-GFP yeast inconclusive, RPL19A TOR yeast 46.3[may fluoresce violet], MEP2 TOR yeast 288.5[may fluoresce violet], AGP1-GFP MLPCN inconclusive
CCOc1cccc(-c2c(C(=O)N/N=C/c3ccoc3)nnn2-c2nonc2N)c1	none
COc1cc(NC(=O)CN2CCN(S(=O)(=O)c3ccc(C(C)C)cc3)CC2)cc(OC)c1	none
N=C1S/C(=C\c2ccco2)C(=O)N1c1ccc2c(c1)OCO2	none
Cc1ccc(-n2nc3c(c2NC(=O)c2ccco2)CS(=O)C3)cc1 (configuration not stated)	none
CCc1ccc(N(CC(=O)NCc2ccco2)C(=O)CCC(=O)Nc2nccs2)cc1	none
Nc1[nH]c(=O)[nH]c(=O)c1N=Nc1ccc(C(=O)O)cc1	none
COc1cccc(C(=O)NN2CCOCC2)c1	none
O=C(O)c1ccc(N2C(=O)CC(N3CCN(c4cccc(C(F)(F)F)c4)CC3)C2=O)cc1 (configuration not stated)	CIT2-GFP yeast inconclusive, RPL19A TOR yeast 38.5[may fluoresce violet], MEP2 TOR yeast 602.6[may fluoresce violet], AGP1-GFP MLPCN inconclusive
CN(c1ccc(Br)cc1)S(=O)(=O)c1ccc2[nH]cc(C(=O)NCCN3CCOCC3)c(=O)c2c1	none
